Many of the other results were omitted from the sample, so hits are more common in it than they were.
HT1080 IDH1KD tx = HT-1080 IDH1 knockdown cell toxicity (counter line); HT-1080 IDH1 knockdown viability, ATP luminescence, 48 h; Potency, µM (doses to about 46.1 µM), hits mostly cytotoxic; actives 2% (n = 360,000); AID 686971
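Assay cells: HT-1080 with IDH1 knockdown, 750 per well, RPMI/5% FBS. Exposure: 48 h at 37 °C following 2 h pre-incubation. Read: CellTiter-Glo luminescence; fitted concentration-response, curve class assigned.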
DT40 TDP1 no CPT = qHTS for Inhibitors of human tyrosyl-DNA phosphodiesterase 1 (TDP1): qHTS in cells in absence of CPT. DT40 Tdp1-/- hTDP1 cells, no CPT, ATP luminescence, 48 h. Potency, µM (doses to about 46.2 µM), hits mostly inhibitors. actives 15% (n = 420,000); also: nearly all actives have a fitted effect of over 55% in size
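No-CPT arm: Tdp1-/-;hTDP1 DT40 cells (400/well) plus compounds, incubated ≥48 hr at 37 °C. Readout CellTiter-Glo luminescence.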
12-LOX inh = blocks human arachidonate 12S-lipoxygenase; purified 12hLO, xylenol orange hydroperoxide absorbance; Potency, µM (titrated, usually from 108 µM), most hits filed as inhibitors; actives 1.1% (n = 580,000); P18054
Target sequence (P18054 whole entry, looked up): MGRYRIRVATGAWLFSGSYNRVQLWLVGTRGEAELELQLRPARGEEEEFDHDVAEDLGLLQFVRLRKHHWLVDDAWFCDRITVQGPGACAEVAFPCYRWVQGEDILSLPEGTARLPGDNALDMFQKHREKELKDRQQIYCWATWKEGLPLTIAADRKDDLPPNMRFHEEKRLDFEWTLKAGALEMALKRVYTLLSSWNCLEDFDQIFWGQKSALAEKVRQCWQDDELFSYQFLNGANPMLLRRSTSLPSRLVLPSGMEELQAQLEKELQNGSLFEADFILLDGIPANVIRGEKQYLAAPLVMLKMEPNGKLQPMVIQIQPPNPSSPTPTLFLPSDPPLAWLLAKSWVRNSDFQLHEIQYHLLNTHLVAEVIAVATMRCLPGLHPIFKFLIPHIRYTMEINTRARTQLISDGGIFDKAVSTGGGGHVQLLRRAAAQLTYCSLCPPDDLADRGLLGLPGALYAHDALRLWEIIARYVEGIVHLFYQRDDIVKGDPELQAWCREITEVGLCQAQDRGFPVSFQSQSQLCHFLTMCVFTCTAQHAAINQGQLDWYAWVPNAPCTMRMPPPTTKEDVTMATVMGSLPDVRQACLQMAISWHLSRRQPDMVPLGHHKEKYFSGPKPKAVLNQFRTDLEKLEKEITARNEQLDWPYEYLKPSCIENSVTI
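Hydroperoxide product was detected by ferrous iron/xylenol orange as the 573 to 405 nm absorbance ratio. Arachidonic acid at 40 uM (final) was turned over for 30 min at room temperature by 150 nM human 12hLO, pH 7.0 Hepes buffer, after 15 min compound preincubation.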
IL-1B inflam inh = inflammasome signaling inhibition, IL-1 beta readout. THP-1 LPS/ATP IL-1B secretion, AlphaLISA, 16 h; hits give low values. activity change, % at 57.5 µM. actives 4.7% (n = 360,000). AID 743279; in the data active = activity change below about -50%; inconclusive = mostly about -30% to -49%
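THP-1 cells pretreated 1 hr with compounds (up to 57.5 uM final), then stimulated with LPS (250 ng/mL final) plus ATP (1.25 mM final); secreted IL-1B measured by AlphaLISA after 16 hr, decreased signal indicating inhibition.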
HT1080NT lethal = kills 2HG-producing HT-1080-NT fibrosarcoma cells. HT-1080-NT fibrosarcoma viability, CellTiter-Glo ATP luminescence, 48 h. Potency, µM (highest dose often 46.1 µM), most hits filed as cytotoxic. actives 1.6% (n = 360,000);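 also: NT is the 2HG producing partner of a matched IDH1 knockdown line; nearly all actives have a fitted effect of over 55% in size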
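Read-out is CellTiter-Glo luminescence after 10 minutes at room temperature, following 48 hours' compound treatment of HT-1080-NT cells (750 cells/well, RPMI, 5% FBS, 37 degrees C).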
DT40 TDP1 CPT = DT40-hTDP1 cell growth loss with CPT | chicken DT40 Tdp1-/-;hTDP1 cells + 20 nM CPT, ATP luminescence, 48 h | Potency, µM (titrated, usually from 46.2 µM), most hits filed as inhibitors | actives 12% (n = 420,000) | AID 686979; also: nearly all actives have a fitted effect of over 55% in size
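Chicken DT40 Tdp1-/- cells stably complemented with human TDP1 were seeded at 400 cells/well in medium containing 20 nM camptothecin, exposed to pin-transferred compounds, and grown at 37 °C for at least 48 hr. Viability was read as ATP luminescence.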
Each line names hits and unclear results; the compound was inactive in the other large screens. Unless noted, calls follow the shape of the dose curve; as a rule, active = well fitted curve in the direction sought with a large enough effect; inconclusive = small, poorly fitted or top-dose-only effect, or another doubt; inactive = no such curve, though single readings can be large; an effect the other way counts as inactive or inconclusive.

CN(Cc1ccccc1)S(=O)(=O)c1ccc2c(c1)NC(=O)CS2	none (no result: HT1080 IDH1KD tx, DT40 TDP1 no CPT, IL-1B inflam inh, HT1080NT lethal, DT40 TDP1 CPT)
O=C(CN1CCN(C(=O)c2ccco2)CC1)Nc1ccccc1-c1ccccc1	DT40 TDP1 no CPT inconclusive, DT40 TDP1 CPT 25.9µM
O=C(c1cccc(OC2CCN(Cc3ccc(F)cc3Cl)CC2)c1)N1CCCC1	DT40 TDP1 no CPT inconclusive, DT40 TDP1 CPT 21µM
Clc1ccc2c(ccc[n+]2CCc2ccccc2)c1	DT40 TDP1 no CPT inconclusive (no result: HT1080 IDH1KD tx, 12-LOX inh, IL-1B inflam inh, HT1080NT lethal)
O=C1Nc2ccccc2C12CCN(Cc1cncs1)C2 (stereo not drawn)	none (no result: HT1080 IDH1KD tx, DT40 TDP1 no CPT, IL-1B inflam inh, HT1080NT lethal, DT40 TDP1 CPT)
CCCN(CCC)C(=O)Cn1c(=O)n(-c2cccc(C(F)(F)F)c2)c(=O)c2c(C)c(C)sc21	DT40 TDP1 no CPT 21µM, DT40 TDP1 CPT 23µM (no result: HT1080 IDH1KD tx, IL-1B inflam inh, HT1080NT lethal)
CCCCN(CC)Cc1c(O)ccc2c(-c3ccccc3)cc(=O)oc12	DT40 TDP1 no CPT inconclusive, DT40 TDP1 CPT inconclusive
COc1cc(C(=O)Nc2cccc(-c3nc4ccc(C)cc4o3)c2)cc(OC)c1OC	none (no result: HT1080 IDH1KD tx, DT40 TDP1 no CPT, IL-1B inflam inh, HT1080NT lethal, DT40 TDP1 CPT)
COc1ccc(OCC(O)CN2CCCCC2)cc1 (stereo not drawn)	none
CSc1ccc(CN2CCC(Oc3cccc(C(=O)N4CCCC4)c3)CC2)cc1	DT40 TDP1 no CPT 18µM, DT40 TDP1 CPT 21µM
C#CCNC(=O)C1=C[C@H](c2cn(C(C)=O)c3ccccc23)C[C@H](OCc2ccc(CO)cc2)O1	DT40 TDP1 no CPT 16µM, DT40 TDP1 CPT 18µM
COc1ccccc1CNc1cc(-c2ccccc2C)ncn1	DT40 TDP1 no CPT 4.11µM, 12-LOX inh inconclusive, DT40 TDP1 CPT 4.11µM (no result: HT1080 IDH1KD tx, IL-1B inflam inh, HT1080NT lethal)
CCCCCCCCCn1c2c(c(=N)c3c1CCC3)CCC2	HT1080 IDH1KD tx inconclusive, DT40 TDP1 no CPT 0.018µM, IL-1B inflam inh -97, HT1080NT lethal 1.5µM, DT40 TDP1 CPT 0.058µM (no result: 12-LOX inh)
CCCn1c2ccccc2c2nnc(SCC(=O)Nc3ncccn3)nc21	DT40 TDP1 no CPT inconclusive, DT40 TDP1 CPT 25.9µM
N#CC1C=Cc2ccccc2N1C(=O)c1ccccc1 (stereo not drawn)	HT1080 IDH1KD tx inconclusive
CCOC(=O)Cn1c(=NC(=O)C2COc3ccccc3O2)sc2cc(S(N)(=O)=O)ccc21 (stereo not drawn)	DT40 TDP1 no CPT 21µM, DT40 TDP1 CPT inconclusive
COc1cccc(C2=CC(c3ccccc3F)n3ncc(C(=O)Nc4ccc(F)cc4)c3N2)c1 (stereo not drawn)	DT40 TDP1 no CPT 18µM, DT40 TDP1 CPT inconclusive (no result: HT1080 IDH1KD tx, IL-1B inflam inh, HT1080NT lethal)
CCCS(=O)(=O)NCc1cccnc1Oc1ccc(F)c(F)c1	none (no result: HT1080 IDH1KD tx, DT40 TDP1 no CPT, IL-1B inflam inh, HT1080NT lethal, DT40 TDP1 CPT)
CSc1ccc2cc(CN(C)CCO)c(-c3ccc(Cl)cc3)nc2c1	none (no result: HT1080 IDH1KD tx, DT40 TDP1 no CPT, IL-1B inflam inh, HT1080NT lethal, DT40 TDP1 CPT)
CC(=O)c1c(C)[nH]c(C(=O)OCC(=O)NCCCc2ccccc2)c1C	DT40 TDP1 no CPT inconclusive, DT40 TDP1 CPT inconclusive
CC(NC(=O)Cc1ccc(NC(=O)N2CCCCc3ccccc32)cc1)c1ccccc1 (stereo not drawn)	DT40 TDP1 no CPT inconclusive, DT40 TDP1 CPT inconclusive (no result: HT1080 IDH1KD tx, IL-1B inflam inh, HT1080NT lethal)
CCOc1cccc(CN2C[C@@H]3C(=O)N(CCN4CCc5ccccc5C4)C(=O)[C@@H]3C2)c1	none (no result: HT1080 IDH1KD tx, DT40 TDP1 no CPT, IL-1B inflam inh, HT1080NT lethal, DT40 TDP1 CPT)
COCC(=O)OCC(=O)Nc1ccccc1-c1ccccc1	none
CN(c1ccc(F)cc1)S(=O)(=O)c1ccc(Cl)c(C(=O)NCC2(N3CCOCC3)CCCCC2)c1	DT40 TDP1 no CPT 7.31µM, IL-1B inflam inh inconclusive, DT40 TDP1 CPT 7.31µM
Cc1cccc(N2CCN(S(=O)(=O)c3cc(C(=O)Nc4ccc(Oc5ccccc5)cc4)ccc3F)CC2C)c1 (stereo not drawn)	DT40 TDP1 no CPT 2.9µM, 12-LOX inh inconclusive, DT40 TDP1 CPT 2.1µM (no result: HT1080 IDH1KD tx, IL-1B inflam inh, HT1080NT lethal)
CC1(C(=O)NS(=O)(=O)c2ccc(F)cc2F)CCN1C(=O)Cc1ccc(-c2ccccc2)cc1 (stereo not drawn)	12-LOX inh inconclusive
CCn1c(NC(=O)c2oc3ccccc3c2COC)nc2ccccc21	none (no result: HT1080 IDH1KD tx, DT40 TDP1 no CPT, IL-1B inflam inh, HT1080NT lethal, DT40 TDP1 CPT)
CN(Cc1ccc(OCC(O)CN2CCCCC2)cc1)Cc1ccnc2ccccc12 (stereo not drawn)	DT40 TDP1 no CPT 4.6µM, DT40 TDP1 CPT 9.2µM
CC(=O)OCc1c(-c2ccccc2)c2cc([N+](=O)[O-])ccc2n1C	DT40 TDP1 no CPT 1.8µM, DT40 TDP1 CPT 3.7µM
CCN(CC)CCCN(Cc1cc2cc3c(cc2[nH]c1=O)OCO3)C(=S)Nc1ccccc1	HT1080 IDH1KD tx inconclusive, DT40 TDP1 no CPT inconclusive, IL-1B inflam inh -65, DT40 TDP1 CPT inconclusive
